The campaign covered roughly 69,000 compounds. About 8,600 (12%) showed an effect of 50% or more. Many of the other results were omitted from the sample, so strong results are more common in it than they were.

The subject of the assay is Plasmodium berghei. The experiment in a line: Screen against P. berghei liver stage (PbLuc), transformed with Luciferase, at 10uM. The following applies: tested at 10 uM. Format: functional, HepG2.
For the compound `COCC1c2c(cnn2CC2CC2)CCN1Cc1cccs1` (centres undefined), the INHIBITION is listed as -0.912%.

For `COC(=O)c1ccc(N2CCN(C(=O)c3cnc(C)cn3)C(C)C2)cc1` (centres undefined), the INHIBITION is 66.7%.

With `CNc1ncc(CN2CCCC2c2[nH]ncc2C(=O)N(C)C)cn1` (centres undefined), the INHIBITION is 20.2%.

Consider `COc1ccc(C(=O)COc2coc(CN3CCSCC3)cc2=O)cc1`, for which the INHIBITION is on record as 15.1%.

For the compound `CNC(=O)c1cc2c(nc1NCC(C)C)CCN(c1ccncn1)CC2`, the INHIBITION is on record as -38.7%.

For `CCN1C[C@@H]2[C@@H](OC)CCN(C(=O)Cc3ccsc3)[C@@H]2C1`, the INHIBITION turned out to be 11.2%.

In the case of `CCc1nnc(CN2CCC(C3CCCCCN3C(=O)C3CC3)CC2)o1` (centres undefined), the INHIBITION is reported as 62.8%.

Regarding `CCN1CCC(N2CCC(c3nc(C)cc(C)n3)C2)CC1` (centres undefined), the INHIBITION came to 23.9%.

Consider `CC(C)Oc1ncccc1CNC(=O)c1ccccn1`, for which the INHIBITION was -48.4%.

Take `CC(C)=CCN1CCC2(CC1)c1ccccc1[C@@H](N1CCSCC1)[C@@H]2O`: the INHIBITION was found to be 56.5%.

As for `O=S(=O)(NCCn1cc(C2CCCNC2)nn1)c1ccc(Cl)cc1` (centres undefined), the INHIBITION is reported as 35.4%.

Turning to `CCc1cnc(CN(C)C2CCN(CC(=O)Nc3nccs3)C2)o1` (centres undefined), the INHIBITION was 52.3%.

As to `Cc1cccc(OCc2ccc(C(=O)N3N=CCC3(O)C(F)(F)F)o2)c1` (centres undefined), the INHIBITION was determined as 69.2%.

On to `CN(C)CCn1nc(C2CCN(S(=O)(=O)N(C)C)C2)c2cccnc21` (centres undefined), for which the INHIBITION was found to be 6.33%.

Turning to `N#CC1(NC(=O)c2ccc(-c3nc(C4CC4)n[nH]3)cc2)CCSC1` (centres undefined), the INHIBITION was 22%.

Consider `O=c1ccc2c(n1CC1CCOCC1)CCN(Cc1ccoc1)CC2`, for which the INHIBITION turned out to be 5.41%.

As to `CCOC(=O)c1n[nH]cc1-c1cncn1CCn1nc(C)c(C)c1C`, the INHIBITION was 12.3%.

For the compound `CC(=O)N1CCCN(C(=O)NCc2ccccn2)CC1`, the INHIBITION was determined as 53.3%.

Regarding `CC(=O)N(Cc1ncc(C)o1)C1CCN(Cc2sc(C)nc2C)C1` (centres undefined), the INHIBITION is given as -2.19%.

With `O=C(NCCC1CN(C2CCCC2)CCO1)c1cc(=O)[nH]c(=O)[nH]1` (centres undefined), the INHIBITION worked out at 51.5%.

Take `COCC(=O)N1CCN(Cc2csc(-c3ncccn3)n2)CC1`: the INHIBITION is 38.9%.

With `CC(C)(C)C(O)CN1CCN(C(=O)COCC2CC2)CC1` (centres undefined), the INHIBITION is recorded as 10.6%.

Regarding `COc1ccc2c(c1)OCC(Cc1cncc(N)c1)C2` (centres undefined), the INHIBITION came out at 61.1%.

In the case of `CC(C)c1cc(=O)[nH]c(-c2ccccc2CN2CCC(C)(C)C2)n1`, the INHIBITION was found to be 29.4%.

Regarding `CN(Cc1ccc([S+](C)[O-])cc1)c1cncc(Br)c1` (centres undefined), the INHIBITION stood at 58.4%.

For `CC(C)(C)OCC1CN(Cc2cccs2)S(=O)(=O)c2cnccc2O1` (centres undefined), the INHIBITION is 10.9%.

Consider `COc1c(C2CCCN2CC(=O)N2CCCCC2)c(C)nn1C` (centres undefined), for which the INHIBITION is 8.12%.

`CN1CC2(CCN(C(=O)c3ccc4c(=O)n(C)cnc4c3)CC2)CC1=O`: the INHIBITION worked out at 32.5%.

With `COc1ccc(N2CCN(C(=O)[C@@H]3C[C@@H](O)CN3)CC2(C)C)cc1`, the INHIBITION stood at 35.3%.

In the case of `CCOCC(O)CN1CCN(C(=O)c2cc(C)ccc2F)CC1` (centres undefined), the INHIBITION stood at -59.4%.

Take `Cc1cc(C(=O)N2CCC3(C2)CN(c2ccsc2)C(=O)CN3C)[nH]n1` (centres undefined): the INHIBITION is 46.2%.

Turning to `Cn1cnc2c(N3CCCC3)nc(C3CCN(CC4CC4)CC3)cc21`, the INHIBITION was found to be -14.4%.

Regarding `CCc1nc(C2CCCN2CC(=O)N2CCCc3ccccc32)no1` (centres undefined), the INHIBITION is 15.3%.

For the compound `CNS(=O)(=O)c1ccc(C(=O)NCCNc2ncccn2)cc1`, the INHIBITION is reported as 33%.

As to `COc1cccc(CC2(C(=O)O)CCN(c3ccc(Cl)cn3)CC2)c1`, the INHIBITION was 30.8%.

On to `CN(C)S(=O)(=O)NC1CC(=O)N(c2ccccc2Cl)C1` (centres undefined), for which the INHIBITION came to 25.8%.

For `Cc1c(CN2Cc3nccn3CC2c2ccccc2)cnn1C` (centres undefined), the INHIBITION is 14.435%.

As for `Cc1cnn(CCNCC(O)COc2cccc(C(F)(F)F)c2)c1` (centres undefined), the INHIBITION was 37.4%.

On to `c1ccc(Cc2nnc(CN3CCCC(Cn4cncn4)C3)o2)cc1` (centres undefined), for which the INHIBITION is given as -15.3%.

Turning to `CCOC(=O)NCCC(=O)NCc1ccc(Oc2ccc(F)cc2)nc1`, the INHIBITION is given as 61.5%.

`COCCN1CCN(Cc2c(C)noc2C)Cc2cccnc21`: the INHIBITION was determined as 36.9%.

For `CCN1CCOC(CNCc2ccc(OCc3ccccn3)cc2)C1` (centres undefined), the INHIBITION was determined as 3.5%.

Take `Cn1cc(CC2CC(=O)N(Cc3ccc(OC(F)F)cc3)C2=O)cn1` (centres undefined): the INHIBITION is given as 16.6%.

In the case of `CCCNC(=O)Nc1cc2c(cc1SC)OCCO2`, the INHIBITION came out at 8.47%.

As for `COc1ccccc1CN(CC1CCCO1)C(=O)c1ccc(F)cn1` (centres undefined), the INHIBITION is listed as 5.23%.

Turning to `COc1ccc(-c2cc(N)ccn2)c(OC)c1OC`, the INHIBITION was determined as 61.5%.

For `O=C(c1ccc2[nH]nnc2c1)N1CCC(Nc2cccnn2)CC1`, the INHIBITION came to 33.3%.

Regarding `CC(C)c1nnc(NC(=O)c2cccc(OCC(F)(F)F)n2)[nH]1`, the INHIBITION is -38.6%.

`COC(=O)Cn1c(=O)cc(C(F)F)c2c(C)nn(CC(F)F)c21`: the INHIBITION is given as -12.975%.

`CC(=O)N1CCCC1c1nc(C)no1` (centres undefined): the INHIBITION is 7.05%.

`CN(C)C(=O)C1(CCCc2ccccn2)CCN1Cc1nccn1C` (centres undefined): the INHIBITION is given as 5.34%.

For `Cc1nc(-c2nnc[nH]2)sc1C(=O)N1CCCC(C(F)(F)F)C1` (centres undefined), the INHIBITION is recorded as 7.25%.

On to `COc1c(F)cc(-c2cn(CCn3c(C)cc(C)nc3=O)nn2)cc1Cl`, for which the INHIBITION came to -4.68%.

`Cn1cc(CNC2CCc3c(ccc(=O)n3Cc3ccncc3)C2)cn1` (centres undefined): the INHIBITION worked out at 42.1%.

For the origin of these results see ChEMBL document CHEMBL4513216, “Probing the Open Global Health Chemical Diversity Library for Multistage-Active Starting Points for Next-Generation Antimalarials” (ACS Infect Dis, 2020).
